# Assay results as given in the supplement of paper PMC6555819.
# Legend:
# Test in all cases: PBM binding z-score (relative to random genomic background probes); higher = stronger binding; sequences stand for … in GC…GCGATTGACAGCGTAGAATGAAGG
# [1] = test system: PPARg:RXRa DBDmut IVT, anti-RXR (DBD mutation: RXRa K156A/R161A, NR concentration 270 nM, RXRa partner concentration 90 nM)
# How it was run: (§1)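 The probes on custom Agilent 4×180K protein-binding microarrays were double-stranded, with 34-nt variable regions bearing direct-repeat seeds, single-nucleotide variants, half-site ablations and random human genomic background sequences. Incubation lasted 1 h with ligand-free nuclear receptor dimers in PBS pH 7.4, 2% milk, 0.02% Triton X-100, 1 mM DTT, 0.2 mg/mL BSA and 0.4 mg/ml salmon testes DNA. Antibodies against each partner (one per run) detected bound dimers, and fluorescence scans were regression-normalized. Binding z-scores take the random background probes as reference.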
# [2] = test system: PPARg:RXRa IVT, anti-PPARg (NR concentration 270 nM, RXRa partner concentration 90 nM)
# How it was run: as §1
# [3] = test system: PPARg DBDmut:RXRa IVT, anti-PPARg (DBD mutation: PPARg1 K132A/R137A, NR concentration 270 nM, RXRa partner concentration 90 nM)
# How it was run: as §1
# [4] = test system: PPARg DBDmut IVT, anti-PPARg (DBD mutation: PPARg1 K132A/R137A, NR concentration 270 nM)
# How it was run: as §1
# [5] = test system: PPARg homodimer (NR concentration 180 nM)
# How it was run: as §1
# [6] = test system: PXR:RXRa (NR concentration 270 nM, RXRa partner concentration 90 nM)
# How it was run: as §1
# [7] = test system: PXR homodimer (NR concentration 270 nM)
# How it was run: as §1
# [8] = test system: RARa:RXR (NR concentration 270 nM, RXRa partner concentration 90 nM)
# How it was run: as §1
# [9] = test system: RARa homodimer (NR concentration 270 nM)
# How it was run: as §1
# [10] = test system: RARb:RXRa (NR concentration 270 nM, RXRa partner concentration 90 nM)
# How it was run: as §1
# [11] = test system: RARb homodimer (NR concentration 270 nM)
# How it was run: as §1
# [12] = test system: RARg:RXRa (NR concentration 270 nM, RXRa partner concentration 90 nM)
# How it was run: as §1
# [13] = test system: RARg homodimer (NR concentration 270 nM)
# How it was run: as §1
# [14] = test system: RXRa DBDmut IVT, anti-RXR (DBD mutation: RXRa K156A/R161A, NR concentration 90 nM)
# How it was run: as §1
# [15] = test system: RXRa homodimer (NR concentration 180 nM)
# How it was run: as §1
# [16] = test system: THRa:RXRa (NR concentration 90 nM, RXRa partner concentration 90 nM)
# How it was run: as §1
# [17] = test system: THRa homodimer (NR concentration 90 nM)
# How it was run: as §1
# [18] = test system: VDR homodimer (NR concentration 270 nM)
# How it was run: as §1
# [19] = test system: VDR:RXRa (NR concentration 270 nM, RXRa partner concentration 90 nM)
# How it was run: as §1
Sequence,PBM binding z-score [1],PBM binding z-score [2],PBM binding z-score [3],PBM binding z-score [4],PBM binding z-score [5],PBM binding z-score [6],PBM binding z-score [7],PBM binding z-score [8],PBM binding z-score [9],PBM binding z-score [10],PBM binding z-score [11],PBM binding z-score [12],PBM binding z-score [13],PBM binding z-score [14],PBM binding z-score [15],PBM binding z-score [16],PBM binding z-score [17],PBM binding z-score [18],PBM binding z-score [19]
CCAGACAGGTGAAAGGTAACTCCGTCTGGTACGC,1.67,2.94,-0.44,-0.311,1.15,0.836,-0.734,1.5,0.043,1.23,0.693,1.23,0.537,-0.24,2.07,0.859,-0.16,-0.193,
ACTAGAAGGCCAAGGGTCACTCAAGATTAGTCCG,0.756,3.55,0.734,-0.0604,5,3.73,0.235,5.15,1.18,3.92,3.97,4.79,4.33,0.883,4.57,2.87,0.528,1.92,
GCTGCTAGGTCGACTGATGGTCAGCTAAAGCTCG,1.27,0.463,-1.49,-1.06,-0.687,-0.436,-1.21,0.0289,-1.87,1.37,0.638,1.2,0.89,0.38,0.265,0.35,-0.82,-1,
ACTTACGGGTCAACGAAGTTATAGCACGCGTATA,2.94,3.94,2.05,3.18,2.32,3.73,0.0102,4.15,0.443,4.15,3.02,5.31,4.65,1.66,5.31,2.78,-0.0625,0.948,
TCTAGTTGGTCAAAGGCCACACACTCGAAATGCG,2.18,3.17,0.393,0.329,1.01,0.772,0.0843,1.28,0.063,1.95,1.9,1.77,1.42,0.875,1.71,0.626,0.029,-0.00157,
CCTTACGGGTCTCTCCAGGTTATAGCATCGGAGT,0.165,0.161,-0.412,-0.96,0.354,0.294,-0.138,0.923,0.0233,0.15,0.324,0.139,0.231,-0.347,0.0573,3.09,0.346,0.105,
TAGCCTAGGTCATAGGCCAGTATACCACGCGAAC,1.31,3.09,0.284,-0.111,1.91,1.47,-0.481,2.66,-0.0614,3.66,2.58,3.89,4.21,0.7,3.51,2.65,0.622,0.651,
CAAACTAGGTCAAGAGGTCAAAGGCCGCTTCCCG,8.35,8.52,6.15,3,8.5,6.37,2.72,8.18,4.57,5.58,5.53,8.17,7.84,2.67,7.98,4.21,2.35,4.46,
CCTACTGGGCCATTAAGAGGTCATTGATCATATG,4.25,4.13,0.259,0.0479,2.02,4.48,1.79,4.14,0.836,2.94,3.96,3.93,2.81,1.02,3.74,3.23,1.49,2.79,
GATTCAGGGTCAGCTAGAGGCCAGAGTATGGAAA,1.78,3.04,0.184,-0.207,2.1,3.77,0.432,4.59,0.68,4.5,3.87,7,5.09,1.93,4.72,3.52,1.01,0.938,
ATCGAAAGGTCGTGAGGTGAGTACACAGAAAGGC,0.432,2.33,1.04,0.897,2.45,3.57,0.557,4.33,0.76,3.91,3.12,4.77,4.06,1.6,5.77,3.39,1.68,1.92,
CGTCCAACGTCAAGGTCAGTGAAAGAGACTCGAA,-0.074,-0.0705,-0.79,-0.354,1.13,1.59,0.288,1.99,0.37,3.35,3.13,2.61,3.16,0.737,1.9,2.57,1.67,0.844,
AGTCAAAGTTCATCTAGGTATCGTAAGATATGCT,0.0537,2.59,0.906,0.493,2.49,5.11,5.44,3.62,1.32,4.95,3.84,5.45,5.99,4.54,,2.8,-0.179,5.25,5.01
GATACAGGGTGAGCTAGAGGCCAGAGTATGGAAA,0.274,0.614,-0.0983,-0.828,-0.261,-0.31,-0.845,0.0105,-0.483,0.744,0.626,2.08,0.586,-0.965,0.342,,-0.562,-0.731,-0.523
CCTTACGGGTCACTCAAGGTTATAGCATCGGAGT,2.86,3.83,1.98,1.29,3.87,6.13,1.3,4.95,0.631,4.07,3.55,4.9,4.38,2.01,5.23,,1.01,1.75,5.32
